Several values for one entry are separate records, joined by “and”; a condition that tells them apart may be missing. Equal entries are not always repeated. Records with an inconclusive call do not appear. Activity calls are given as the source filed them. The call rests on the fitted dose curve; in most records, active means well fitted curve in the direction sought with a large enough effect; inconclusive means small, poorly fitted or top-dose-only effect, or another doubt; inactive means no such curve, though single readings can be large; an effect the other way counts as inactive or inconclusive.
Assays:
[1] = Quantitative High-Throughput drug screen in 47 multiple myeloma cell lines against the NCATS MIPE library collection: Karpas620_DSMZ cell viability assay (AID 1918959); conditions: Karpas620 myeloma viability, CellTiter-Glo ATP luminescence, 48 h; series mostly up to 45.8 µM; further: potency means the concentration at half of the fitted maximal effect; nearly all actives have a fitted effect of over 30% in size
How it was run: (§1)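 Steps: seed 500 cells per well; pin-transfer MIPE 4.0 library; incubate 48 h at 37C, 5% CO2, humidified; add CellTiter-Glo, 5 min room temperature; read luminescence.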

[2] = Quantitative High-Throughput drug screen in 47 multiple myeloma cell lines against the NCATS MIPE library collection: KHM11_PLB cell viability assay (AID 1918962); conditions: KHM11 myeloma cell viability, CellTiter-Glo ATP luminescence, 48 h; series mostly up to 45.8 µM; further: potency means the concentration at half of the fitted maximal effect; nearly all actives have a fitted effect of over 35% in size
How it was run: as §1

[3] = Quantitative High-Throughput drug screen in 47 multiple myeloma cell lines against the NCATS MIPE library collection: INA6_PLB cell viability assay (AID 1918965; further: potency means the concentration at half of the fitted maximal effect; nearly all actives have a fitted effect of over 55% in size); conditions: INA6 myeloma viability, CellTiter-Glo ATP luminescence, 48 h; series mostly up to 45.8 µM
How it was run: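 CellTiter-Glo luminescence (ATP) after 48 h compound exposure, 37C/5% CO2; 500 cells/well; MIPE 4.0 approved/investigational drugs pinned in; DMSO = 100%, media only = 0% viability.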

[4] = Quantitative High-Throughput drug screen in 47 multiple myeloma cell lines against the NCATS MIPE library collection: ARD_JJKsccE7 cell viability assay (AID 1918929; further: potency means the concentration at half of the fitted maximal effect); conditions: ARD myeloma cell line viability, CellTiter-Glo, 48 h; series mostly up to 45.8 µM
How it was run: (§2)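 We plated 500 myeloma cells per well, pinned in MIPE 4.0 compounds, and incubated for 48 hours at 37C. ATP was then quantified with CellTiter-Glo, with DMSO and media-only wells defining 100% and 0%.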

[5] = Quantitative High-Throughput drug screen in 47 multiple myeloma cell lines against the NCATS MIPE library collection: JIM3_ECACC cell viability assay (AID 1918963; further: potency means the concentration at half of the fitted maximal effect; nearly all actives have a fitted effect of over 35% in size); conditions: JIM3 myeloma viability, CellTiter-Glo ATP, 48 h; series mostly up to 45.8 µM
How it was run: as §1

[6] = Quantitative High-Throughput drug screen in 47 multiple myeloma cell lines against the NCATS MIPE library collection: KMM1_JCRB cell viability assay (AID 1918960); conditions: KMM1 myeloma viability, CellTiter-Glo ATP luminescence, 48 h; series mostly up to 45.8 µM; further: nearly all actives have a fitted effect of over 30% in size
How it was run: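 Cell viability inhibition in this qHTS is measured via ATP content (CellTiter-Glo) after 48 h drug exposure at 37 °C. Wells hold 500 cells; DMSO-treated wells define 100% and medium-only wells 0%.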

[7] = Quantitative High-Throughput drug screen in 47 multiple myeloma cell lines against the NCATS MIPE library collection: JIM1_ECACC cell viability assay (AID 1918964; further: potency means the concentration at half of the fitted maximal effect); conditions: JIM1 myeloma viability, CellTiter-Glo ATP luminescence, 48 h; series mostly up to 45.8 µM
How it was run: as §2

With `O=C1CCCC2=C1C(c1[nH]ncc1Cl)N=C(Nc1nc3ccccc3o1)N2` (stereo not given) the Potency [1] was 4.18 µM (active), the Potency [2] was 4.18 µM (active) and the Potency [3] was 5.9 µM (active).

For `Cc1cnc(Nc2ccc(OCCN3CCCC3)cc2)nc1Nc1cccc(S(=O)(=O)NC(C)(C)C)c1`, the Potency [1] was 1.48 µM (active).

In the case of `CN[C@@H](C)C(=O)N[C@H]1CCCC[C@H]2CC[C@@H](C(=O)N[C@@H](c3ccccc3)c3cn(CCCCc4ccc(CCCCn5cc([C@@H](NC(=O)[C@@H]6CC[C@@H]7CCCC[C@H](NC(=O)[C@H](C)NC)C(=O)N76)c6ccccc6)nn5)cc4)nn3)N2C1=O`, the Potency [1] is reported as 14.8 µM (active), the Potency [2] is reported as 5.26 µM (active) and the Potency [3] is reported as 8.33 µM (active).

In the case of `CC(C=CC1=C(C)CCCC1(C)C)=CC=CC(C)=CC(=O)O`, the Potency [4] is reported as 23.5 µM (active), the Potency [2] is reported as 5.9 µM (active) and the Potency [5] is reported as 20.9 µM (active) and 4.69 µM (active). The Potency [3] was 14.8 µM (active) and 5.9 µM (active).

For `Clc1ccc(Nc2nnc(Cc3ccncc3)c3ccccc23)cc1`, the Potency [1] was 1.66 µM (active), the Potency [6] was “inactive” and the Potency [5] was 20.9 µM (active). For the same compound, the Potency [7] was “inactive” and the Potency [3] was 16.6 µM (active).

With `COc1cc(Oc2ccnc3cc(OC)c(OC)cc23)ccc1NC(=O)NC(C)c1nccs1` (stereo not given) the Potency [1] was 7.43 µM (active), the Potency [5] was 20.9 µM (active) and the Potency [7] was 0.105 µM (active).

With `CN(C)c1ccc(Nc2nc(N)n(C(=O)c3c(F)cccc3F)n2)cc1` the Potency [4] was 20.9 µM (active), the Potency [2] was 20.9 µM (active) and the Potency [7] was 18.7 µM (active). The Potency [3] was 1.87 µM (active).

For `CCN(CC)CCCC(C)Nc1ccnc2cc(Cl)ccc12` (stereo not given), the Potency [6] was “inactive” and the Potency [7] was “inactive”.
